The campaign covered roughly 420,000 compounds. About 50,000 (12%) were called active. Entries that show only a call come without a potency. Not shown: some 26% with an inconclusive outcome. The call rests on the fitted dose curve; in most records, active means well fitted inhibition curve with a large enough effect; inconclusive means small, poorly fitted or top-dose-only effect; inactive means flat fitted curve, though single readings scatter. Only a selection was taken, and actives are over-represented in it overall.
Test: qHTS for Inhibitors of human tyrosyl-DNA phosphodiesterase 1 (TDP1): qHTS in cells in presence of CPT; further: nearly all actives have a fitted effect of over 55% in size
Settings: chicken DT40 Tdp1-/-;hTDP1 cells + 20 nM CPT, ATP luminescence, 48 h; series mostly up to 46.2 µM
Method in brief: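 Chicken DT40 Tdp1-/- cells stably complemented with human TDP1 were seeded at 400 cells/well in medium containing 20 nM camptothecin, exposed to pin-transferred compounds, and grown at 37 °C for at least 48 hr. Viability was read as ATP luminescence.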
Potency means the concentration at half of the fitted maximal effect.

| SMILES | Potency |
| --- | --- |
| Cn1c(SCC(=O)C(C)(C)C)nnc1-c1ccccn1 | inactive |
| CC(C)N(C(=O)[C@H]1C[C@H](CC(=O)NC(C)(C)C)C(=O)N2CCc3c([nH]c4ccc(Cl)cc34)[C@]12C)C(C)C | 7.31 µM (active) |
| CCOC(=O)C1CCN(c2csc3ccc(C)cc3c2=O)CC1 | inactive |
| Cc1c(CCNC(=O)c2ccc(C(F)(F)F)cc2)sc2nc(-c3ccc(F)cc3)nn12 | inactive |
| Cc1ccccc1-c1nc(C#N)c(NCc2ccco2)o1 | inactive |
| c1cncc(CNc2ccnc(-c3ccc4c(c3)OCO4)n2)c1 | 8.2 µM (active) |
| CC(=O)c1c(C)[nH]c(C(=O)OCC(=O)Nc2sc3c(c2C#N)CCCC3)c1C | 16.4 µM (active) |
| Cc1ccccc1CSc1nnc(-c2ccccc2)c(=O)[nH]1 | inactive |
| CCC(=O)Nc1ccc(C(=O)Nc2cccc(OC)c2)cc1 | inactive |
| COC(=O)COc1cccc2c(=O)n(CC(=O)NCCc3ccc(OC)c(OC)c3)ccc12 | inactive |
| CNC(=O)NC(=O)C(C)N1CCN(C/C=C/c2ccccc2)CC1 (configuration not stated) | inactive |
| COc1cccc(NC(=O)N2C3CCCC2CC(NC(C)=O)C3)c1 (configuration not stated) | inactive |
| Cc1ccc(Nc2ccc(C(N)=O)cc2[N+](=O)[O-])cc1 | inactive |
| COc1ccccc1CNC(=O)CN1CCC(n2cnc3cc(F)ccc32)CC1 | inactive |
| Cc1cccc(N2CCN(C(=O)c3cccc(S(=O)(=O)N4CCc5ccccc5C4)c3)CC2C)c1 (configuration not stated) | 9.2 µM (active) |
| CCn1c(/C=C/Nc2ccccc2)[n+](CC)c2ccc(C(=O)OCC(F)(F)F)cc21 | 25.9 µM (active) |
| COc1cccc(NC(=O)c2ccc(Cn3cc([N+](=O)[O-])cn3)o2)c1 | inactive |
| Cc1ccc(CN2CCN(c3ccccc3Cl)CC2)o1 | inactive |
| Cc1ccnc(Nc2nc3ccccc3s2)n1 | inactive |
| O=C1c2ccccc2C(=O)C1C(=O)C1CC1 | inactive |
| Cc1ccc(CNC(=O)C2CCN(S(=O)(=O)c3ccc4nc5c(c(C(=O)O)c4c3)CC(C)CC5)CC2)cc1 (configuration not stated) | inactive |
| Cc1ccc(C(=O)OC2=CC(=O)CC(C)(C)C2)cc1 | inactive |
| Cc1ccccc1CNC(=O)CCCn1nc(C)c2sc3ccccc3c2c1=O | 18.4 µM (active) |
| CCC1CCCCN1C(=O)Cn1c(=O)n(CCCCCC(=O)NCc2ccccc2)c(=O)c2sccc21 (configuration not stated) | 16.4 µM (active) |
| Nc1nc2c(ncn2[C@@H]2O[C@H](CNS(=O)(=O)N3CCc4ccccc4C3)[C@@H](O)[C@H]2O)c(=O)[nH]1 | inactive |
| COC(=O)c1ccc(/C=N/N2C(C)CCCC2C)cc1 (configuration not stated) | inactive |

| SMILES | Potency |
| --- | --- |
| Cn1c(=O)c2c(SCC(=O)NCC3CCCO3)nc(CC(C)(C)C)nc2n(C)c1=O (configuration not stated) | inactive |
| Cn1c(=O)nc2n(-c3ccc(Br)cc3)c3cccc(Cl)c3cc-2c1=O | inactive |
| CCOc1cccc(OCCCOc2cccc3cccnc23)c1 | inactive |
| COc1ccc(C)cc1NC(=O)CN(C)S(=O)(=O)c1ccc2c(c1)n(C)c(=O)c(=O)n2C | inactive |
| COc1ccc(N2CCC(N3CCN(C)C(CCO)C3)CC2)cc1 (configuration not stated) | inactive |
| O=C(CSc1nc2[nH]c(=O)[nH]c(=O)c2s1)Nc1cccc(F)c1 | inactive |
| C=CCC[C@@H](Cc1ccc(F)cc1)C(=O)O[C@H](CNC(=O)[C@H](CC=C)CC(=O)N(CCO)Cc1ccccc1)c1ccccc1 | 18.4 µM (active) |
| CC(=O)c1cccc(NC(=O)N2CCCC2C(=O)NCCc2ccccc2)c1 (configuration not stated) | inactive |
| CCOC(=O)c1sc(NC(=O)/C=C/c2ccc(C(C)C)cc2)c(C(=O)OCC)c1C | inactive |
| C/C(=N\NC(=O)COc1c(C)cccc1C)c1cccs1 | inactive |
| Cc1ccc(C(=O)NNc2ncnc3ccccc23)cc1 | inactive |
| O=C(CC1C(=O)NCCN1Cc1ccc(-c2ccccc2)cc1)NCc1ccncc1 (configuration not stated) | inactive |
| N#CCSc1ccccc1NC(=O)CN1C(=O)NC(CCc2ccccc2)C1=O (configuration not stated) | inactive |
| CC(=O)Nc1ccc(C(=O)CSc2nnc(Cc3ccccc3)o2)cc1 | inactive |
| C=CCOc1ccc(/C=C/C(=O)OCC(=O)NC(C)c2ccc(F)cc2)cc1 (configuration not stated) | inactive |
| CC(Oc1ccc(Cl)cc1)C(=O)Nc1ncccn1 (configuration not stated) | inactive |
| CCOc1ccc(CCNC(=O)CN2C(=O)NC3(CCc4ccccc43)C2=O)cc1OCC (configuration not stated) | inactive |
| COc1ccc(C(=O)OCC(=O)Nc2ccc3[nH]c(=O)[nH]c3c2)c(OC)c1OC | inactive |
| COc1cccc(N(CC(=O)NC2CCCC2)C(=O)Cn2nnc(-c3ccc(C)o3)n2)c1 | inactive |
| CCC1CCc2c(sc(NC(C)=O)c2C#N)C1 (configuration not stated) | inactive |
| Cc1nnc(NC(=O)Nc2ccc(Cl)c(Cl)c2)s1 | 23.1 µM (active) |
| COC(=O)c1scc(C)c1NC(=O)CSc1ccc(Cl)cc1 | inactive |
| COc1ccc(C(=O)Nc2ccc(-n3nncc3-c3ccccc3)cc2)cc1OC | 3.66 µM (active) |
| CCOC(=O)CN1C(C(=O)c2ccccc2)=C(OC(=O)C(C)(C)C)c2ccccc2S1(=O)=O | 20.6 µM (active) |
| COc1ccc(-n2ncc3c(SCC(=O)NNC(C)=O)ncnc32)cc1 | inactive |
| NC(=O)c1ccsc1NC(=O)COC(=O)COc1ccc(C=O)cc1 | inactive |

| SMILES | Potency |
| --- | --- |
| COc1ccc(NC(=O)N(C)C[C@H]2Oc3ccc(NC(=O)C4CC4)cc3C(=O)N([C@H](C)CO)C[C@@H]2C)cc1 | inactive |
| CC1CN(/C=C/C(=O)C(F)(F)F)CC(C)O1 (configuration not stated) | inactive |
| Cc1cc(N)n(-c2ccc(S(=O)(=O)N3CCCC3)cc2[N+](=O)[O-])n1 | inactive |
| Cc1cc(C)c(S(=O)(=O)NN=C2c3ccccc3[C@H]3Cc4csc[n+]4[C@@H]23)c(C)c1 | 29.1 µM (active) |
| Cc1nc2ccccc2c(=O)n1NC(=O)c1ccccc1 | inactive |
| OCC1(Cc2ccccc2C(F)(F)F)CCN(Cc2ccncc2)CC1 | inactive |
| CCC(C)NC(=O)C1c2ccccc2Oc2ccccc21 (configuration not stated) | inactive |
| O=S(=O)(Nc1ccc2[nH]ncc2c1)c1ccccc1Cl | inactive |
| CCCOC(=O)Cc1c(O)c2ccccc2[nH]c1=O | inactive |
| CCn1cc(C(=O)N2CCN(c3cc(Cl)ccc3C)CC2)c(=O)c2cc(S(=O)(=O)N3CCCC3)ccc21 | 23.1 µM (active) |
| O=C(O)CCCCCCCCc1cn(CN2C(=O)c3ccccc3C2=O)nn1 | inactive |
| COC(=O)c1c(NC(=O)CN2CCN(S(=O)(=O)c3ccccc3[N+](=O)[O-])CC2)sc2c1CCC(C)C2 (configuration not stated) | inactive |
| CO/N=C(\C(=O)N[C@@H]1C(=O)N2C(C(=O)O)=C(C[N+]3(C)CCCC3)CS[C@H]12)c1csc(N)n1 | inactive |
| C=CCOc1c(Br)cc(/C=N\n2nnnc2N)cc1OC | inactive |
| O=C(COC(=O)c1ccccc1OCCOc1ccccc1)Nc1cccc(Br)c1 | inactive |
| Cc1nn(C)c(C)c1NS(=O)(=O)c1ccc(OC(F)(F)F)cc1 | 23.1 µM (active) |
| Nc1nnc(SCC(=O)NCC(=O)Nc2ccc(F)c(F)c2F)s1 | inactive |
| CCN(CC(=O)NCc1cccs1)C(=O)c1ccc(OC)c(S(=O)(=O)N2CCOCC2)c1 | inactive |
| O=C(NNC1=NCCC1)c1cccc(S(=O)(=O)N2CCCCC2)c1 | inactive |
| Cc1ccc(Cc2c(C)nc3nc(SCC(=O)NCCN4CCOCC4)nn3c2C)cc1 | inactive |
| O=C(Nc1ccccc1)/C(=C\c1ccco1)NC(=O)c1ccco1 | inactive |
| CC(C)CNC(=O)CC(c1ccccc1)c1c(O)ccc2ccccc12 (configuration not stated) | inactive |
| CC(=O)Nc1ccc(S(=O)(=O)N2CCC(NC(=O)c3ccccc3)CC2)cc1 | inactive |
| CCOc1ccc(S(=O)(=O)NCCSc2ccccc2)cc1 | inactive |
| Cc1cc(C)nc(SC(C)C(=O)N/N=C/c2cccs2)n1 (configuration not stated) | inactive |
| CC1(C)C(C=C(Cl)Cl)C1C(=O)NC(O)C(=O)c1ccccc1 (configuration not stated) | inactive |

| SMILES | Potency |
| --- | --- |
| CN1C(=O)/C(=C/c2ccc(C(=O)NC3CCCC3)cc2)Oc2ccccc21 | 13 µM (active) |
| CCOCCC(=O)Nc1ccc2c(c1)c(=O)n(C)n2-c1ccc2ccccc2c1 | 1.46 µM (active) |
| CCCS(=O)(=O)NC(=O)C1(C)CCCN(C(=O)c2cccs2)C1 (configuration not stated) | inactive |
| CC(C)C(=O)Nc1c2c(nn1-c1ccccc1)CSC2 | inactive |
| CCOC(=O)C1CCCN(C(=O)c2cccc(S(=O)(=O)N3CCOCC3)c2)C1 (configuration not stated) | inactive |
| CC(=O)c1ccc(OCCN2CCOCC2)cc1 | inactive |
| NS(=O)(=O)c1cccc(NC(=O)COC(=O)c2cc([N+](=O)[O-])ccc2N2CCCC2)c1 | inactive |
| COC(=O)c1ccc(/C=C2/C(=O)Oc3ccccc32)cc1 | inactive |
| O=C(CCCCCn1c(=O)[nH]c2ccccc2c1=O)NCCc1c[nH]c2ccccc12 | inactive |
| CC1CCC2(CC1)NC(=O)N(CC(=O)c1cccn1C)C2=O (configuration not stated) | inactive |
| COc1ccc(Cc2nnc(N/N=C/c3ccccc3O)[nH]c2=O)cc1OC | 0.0184 µM (active) |
| O=C(CCn1nnnc1CN1CCOCC1)N1CCC(c2ccccc2Cl)C1 (configuration not stated) | inactive |
| CC(Sc1nc(-c2ccccc2)cc(C(F)(F)F)n1)C(=O)Nc1ccc2c(c1)OCO2 (configuration not stated) | inactive |
| CCCCCCSc1ccc([C@@H]2[C@@H]3C(=O)N(CC)C(=O)[C@@H]3[C@]3(C(=O)OC)CCCCN23)cc1OC | 20.6 µM (active) |
| Cc1ccc(C)c(Nc2nnc(-c3ccc(C)c(S(=O)(=O)N4CCCCC4)c3)c3ccccc23)c1 | 4.11 µM (active) |
| CCn1cc(C(=O)OCC(=O)Nc2cccc(C)c2)c(=O)c2ccc(C)nc21 | inactive |
| O=[N+]([O-])c1ccccc1OCCCCN1CCCCC1 | inactive |
| Cc1ccccc1-n1c(SCC(=O)Nc2cccc3ccccc23)nc(O)cc1=O | inactive |
| COc1ccc(N=Nc2ccc(O)c(P(=O)(c3ccccc3)c3ccccc3)c2)cc1 | inactive |
| CCCc1[nH]nc2c1C(c1c(C)nn(-c3ccccc3)c1Cl)C(C#N)=C(N)O2 (configuration not stated) | 11.2 µM (active) |
| COc1ccccc1C(=O)NCCC(=O)N(C)Cc1cccnc1 | inactive |
| O=C(CSc1n[nH]c(-c2cccnc2)n1)Nc1ccc(Cl)cc1 | inactive |
| O=C(/C=C/c1cccc([N+](=O)[O-])c1)NCCSCc1ccco1 | inactive |
| CNS(=O)(=O)c1ccc(NC(=O)Nc2ccc3c(c2)OCO3)cc1 | inactive |

— PubChem BioAssay AID686979 (National Center for Advancing Translational Sciences (NCATS), 2013)
